Drawing on PubChem BioAssay AID1362 (SRMLSC, 2008), this text covers inhibition for 15 molecules.

This test can be described thus: growth inhibition of WT strain, primary screen, mitochondrial fusion inhibitor project, WT and mutant strains, chemical genetic (AID 1362). The settings on record: mitochondrial fusion phenotypic screen, at 10 µM.
Setting [1] is: WT strain, growth inhibition, stronger effect = higher value.

In all, about 190,000 compounds went through this assay and about 4,000 (2.1%) were called active. Cut-off read from the data, not from the text of the source: active = inhibition above about 58%; inactive = the rest, inconclusive results apart; tested in S. cerevisiae. The sample as a whole holds a higher share of actives than the screen did.

For the molecule `CC(c1ccccc1)(c1ccccc1)c1ccncc1`, the inhibition reads like this: under setting [1], 26.6% (inactive); (mutant strain inhibition) 19.3%.
In the same order, the values of `CC(C(=O)Nc1ccc(Cl)cc1Cl)N1CC=C(c2ccccc2)CC1` (stereo not given) are 70.9% (active) and 1.22%.
In the same order, the values of `COP(=O)(OC)C(NC(=O)c1ccc(C)cc1)C(Cl)(Cl)Cl` (stereo not given) are 3.22% (inactive) and 7.65%.
In the same order, the values of `COc1ccccc1N=Nc1c(O)[nH]c(=S)[nH]c1=O` are 4.7% (inactive) and 1.05%.
In the case of `CC1=CC(=Cc2sc3ccccc3[n+]2C)C=C(C)O1`, the inhibition was 65.7% (active) under setting [1] and 63.1% (mutant strain inhibition).
Taken in the same sequence, the figures for `CN1CCN(C(=S)SCC(=O)Nc2ccc(Cl)cc2C(=O)c2ccccc2)CC1` were 7.01% (inactive) and 6.59%.
In the same order, the values of `COP(=O)(NS(=O)(=O)c1ccccc1)OC` are -9.16% (inactive) and -1.53%.
Regarding `O=C(Cn1c(=O)n(CC2CS2)c2ccccc21)N1CCCCC1` (stereo not given), the inhibition under setting [1] was 0.43% (inactive) and the inhibition (mutant strain inhibition) was -0.1%.
In the same order, the values of `CCCOC(=O)C1C2c3ccccc3C(c3ccccc32)C1C(=O)O` (stereo not given) are -5.35% (inactive) and -6.76%.
Taken in the same sequence, the figures for `O=C(CN1CCCCC1)Nc1ccc(Br)cc1C(=O)c1ccccc1Cl` were 74.3% (active) and 9.62%.
In the same order, the values of `Cc1cc(C=C2C(=O)NC(=O)NC2=O)c(C)n1-c1ccncc1` are -0.16% (inactive) and -6.83%.
In the case of `CCOC(=O)C1(CCc2ccccc2)CCN(Cc2ccco2)CC1`, the inhibition is 12.8% (inactive) under setting [1] and 4.98% (mutant strain inhibition).
In the same order, the values of `O=C(COC(=O)c1ccccc1)Nc1ccc(Cl)cc1C(=O)c1ccccc1` are 16.3% (inactive) and 10.6%.
With `O=C(OCCN1CCOCC1)C1(c2ccccc2)CCCC1`, the inhibition is 8.37% (inactive) under setting [1] and 10.3% (mutant strain inhibition).
Taken in the same sequence, the figures for `O=C(CCN1CCCCC1)NCC(=O)Nc1ccc(Br)cc1C(=O)c1ccccc1` were 7.53% (inactive) and 1.33%.
